{"source": "the supplement of paper PMC11624193", "about": "“Coupling cellular drug-target engagement to downstream pharmacology with CeTEAM” (Nature Communications, 2024)", "target": "PARP1 L713F-nLuc biosensor (HCT116) (UniProt P09874)", "sequence (P09874 whole entry L713F, looked up)": "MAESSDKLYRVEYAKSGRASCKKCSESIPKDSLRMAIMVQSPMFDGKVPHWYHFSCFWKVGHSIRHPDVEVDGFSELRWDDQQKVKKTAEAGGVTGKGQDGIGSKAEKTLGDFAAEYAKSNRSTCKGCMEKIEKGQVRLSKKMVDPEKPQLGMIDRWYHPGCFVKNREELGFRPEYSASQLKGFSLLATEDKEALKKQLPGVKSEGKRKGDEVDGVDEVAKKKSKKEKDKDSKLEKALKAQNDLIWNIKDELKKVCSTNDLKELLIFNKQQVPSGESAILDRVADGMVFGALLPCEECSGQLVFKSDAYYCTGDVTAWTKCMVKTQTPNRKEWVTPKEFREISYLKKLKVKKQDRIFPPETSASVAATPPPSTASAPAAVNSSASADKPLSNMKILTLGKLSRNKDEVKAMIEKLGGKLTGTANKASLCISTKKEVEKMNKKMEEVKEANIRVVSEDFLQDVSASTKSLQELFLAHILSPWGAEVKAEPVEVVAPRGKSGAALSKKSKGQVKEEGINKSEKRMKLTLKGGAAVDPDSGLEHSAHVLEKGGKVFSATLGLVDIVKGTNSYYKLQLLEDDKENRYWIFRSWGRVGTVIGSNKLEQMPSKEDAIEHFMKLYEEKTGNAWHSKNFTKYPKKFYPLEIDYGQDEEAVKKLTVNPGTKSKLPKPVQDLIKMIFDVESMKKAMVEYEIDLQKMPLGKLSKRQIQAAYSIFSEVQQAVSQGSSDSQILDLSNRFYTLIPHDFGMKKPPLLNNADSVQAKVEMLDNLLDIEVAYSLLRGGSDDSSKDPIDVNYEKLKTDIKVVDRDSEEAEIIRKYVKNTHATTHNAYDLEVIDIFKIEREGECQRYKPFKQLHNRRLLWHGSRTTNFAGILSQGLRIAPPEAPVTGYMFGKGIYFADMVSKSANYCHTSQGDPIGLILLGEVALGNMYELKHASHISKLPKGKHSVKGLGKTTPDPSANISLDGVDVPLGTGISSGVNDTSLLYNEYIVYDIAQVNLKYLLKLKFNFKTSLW", "experiment": "PARP1 L713F-nLuc/akaLuc ratio relative to DMSO control (biosensor stabilization) (fold change); higher = more PARP1 biosensor stabilization (target engagement / stabilizer), active = hit call of the paper", "settings": "24 h", "key": {"[1]": {"settings": "stock concentration (mM; final µM = stock mM x 1): 2"}, "[2]": {"settings": "stock concentration (mM; final µM = stock mM x 1): 10"}}, "note": "Where a name gives a salt, the structure may show the parent alone. A number with no mark means an inactive call.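 Rule for the calls: active = log2 fold change beyond 2 SD from the library mean after excluding viability outliers; inactive = within 2 SD.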"}
{"smiles": "C=CC(=O)Nc1cc2c(Nc3ccc(F)c(Cl)c3)ncnc2cc1OCCCN1CCOCC1", "note": "[Canertinib (CI-1033)]", "values": [{"measurement": "PARP1 L713F-nLuc/akaLuc ratio", "setting": "[1]", "value": 1.01}]}
{"smiles": "Cn1cc(-c2cnn3c(N)c(Br)c([C@@H]4CCCNC4)nc23)cn1", "values": [{"measurement": "PARP1 L713F-nLuc/akaLuc ratio", "setting": "[1]", "value": 2.66}]}
{"smiles": "CCN(c1cc(-c2ccc(CN3CCOCC3)cc2)cc(C(=O)NCc2c(C)cc(C)[nH]c2=O)c1C)C1CCOCC1", "note": "[Tazemetostat (EPZ-6438)]", "values": [{"measurement": "PARP1 L713F-nLuc/akaLuc ratio", "setting": "[1]", "value": 1.21}]}
{"smiles": "CN(C)c1ccc(-c2nc3ncc(Cl)c(N4CCN(CC(=O)Nc5nccs5)CC4)c3[nH]2)cc1", "values": [{"measurement": "PARP1 L713F-nLuc/akaLuc ratio", "setting": "[1]", "value": 0.845}]}
{"smiles": "Cn1cc(C[C@@H](N)C(=O)O)c2ccccc21", "note": "[Indoximod (NLG-8189?]", "values": [{"measurement": "PARP1 L713F-nLuc/akaLuc ratio", "setting": "[1]", "value": 0.857}]}
{"smiles": "CCc1cc(O)c(F)cc1-c1ccc2c(-c3nc4c([nH]3)CN(C3CCN(C)CC3)CC4)n[nH]c2c1", "note": "[JAK-IN-5 (hydrochloride)]", "values": [{"measurement": "PARP1 L713F-nLuc/akaLuc ratio", "setting": "[1]", "value": 0.581}]}
{"smiles": "CCC(C)n1ncn(-c2ccc(N3CCN(c4ccc(OCC5COC(Cn6cncn6)(c6ccc(Cl)cc6Cl)O5)cc4)CC3)cc2)c1=O", "note": "(stereo unspecified) [Itraconazole]", "values": [{"measurement": "PARP1 L713F-nLuc/akaLuc ratio", "setting": "[1]", "value": 0.872}]}
{"smiles": "N[C@@H]1[C@@H](O)[C@H](O[C@@H]2O[C@H](CO)[C@@H](O)[C@H](O)[C@H]2N)[C@@H](CO)O[C@H]1O", "note": "[Chitosan oligosaccharide]", "values": [{"measurement": "PARP1 L713F-nLuc/akaLuc ratio", "setting": "stock concentration (mM; final µM = stock mM x 1): 9", "value": 0.65}]}
{"smiles": "CN(C(=O)c1ccc(F)cc1C(F)(F)F)C1CCN(c2nnc(-c3ccnn3C)c3ccccc23)CC1", "values": [{"measurement": "PARP1 L713F-nLuc/akaLuc ratio", "setting": "[1]", "value": 1.11}]}
{"smiles": "O=C(O)c1ccc2c(c1)nc(Nc1cccc(Cl)c1)c1ccncc12", "note": "[Silmitasertib (CX-4945)]", "values": [{"measurement": "PARP1 L713F-nLuc/akaLuc ratio", "setting": "[2]", "value": 0.822}]}
{"smiles": "O=C(COc1cccc2c(=O)[nH]ccc12)c1ccccc1", "values": [{"measurement": "PARP1 L713F-nLuc/akaLuc ratio", "setting": "[2]", "value": 1.08}]}
{"smiles": "Cc1cc(-c2ccccc2)cc(C(=O)NNS(=O)(=O)c2ccccc2)c1F", "values": [{"measurement": "PARP1 L713F-nLuc/akaLuc ratio", "setting": "[2]", "value": 0.665}]}
{"smiles": "CC(C)(C)c1cc(NC(=O)Nc2ccc(-c3cn4c(n3)sc3cc(OCCN5CCOCC5)ccc34)cc2)no1", "note": "[Quizartinib (AC220)]", "values": [{"measurement": "PARP1 L713F-nLuc/akaLuc ratio", "setting": "[2]", "value": 0.802}]}
{"smiles": "CC[C@@](C)(Nc1ccnc(-c2c[nH]c3ncccc23)n1)C(=O)NCC(F)(F)F", "note": "[Decernotinib (VX-509)]", "values": [{"measurement": "PARP1 L713F-nLuc/akaLuc ratio", "setting": "[2]", "value": 0.506}]}
{"smiles": "N#Cc1cc(F)cc(Oc2ccc(S(=O)(=O)C(F)F)c3c2CC(F)(F)[C@H]3O)c1", "values": [{"measurement": "PARP1 L713F-nLuc/akaLuc ratio", "setting": "[2]", "value": 0.774}]}
{"smiles": "C=C(C)[C@@H]1CCC(C)=C[C@H]1C1=C(O)C(=O)C(CCCCC)=C(NCc2ccccc2)C1=O", "values": [{"measurement": "PARP1 L713F-nLuc/akaLuc ratio", "setting": "[2]", "value": 1.39}]}
{"smiles": "c1cc(-c2cnn3cc(-c4ccc(OCCN5CCCCC5)cc4)cnc23)ccn1", "note": "[Dorsomorphin (dihydrochloride)]", "values": [{"measurement": "PARP1 L713F-nLuc/akaLuc ratio", "setting": "[2]", "value": 1.8}]}
{"smiles": "CNC(=O)c1nnc(NC(=O)C2CC2)cc1Nc1cccc(-c2ncn(C)n2)c1OC", "note": "[Deucravacitinib]", "values": [{"measurement": "PARP1 L713F-nLuc/akaLuc ratio", "setting": "[2]", "value": 0.748}]}
{"smiles": "COc1cccc(-n2c(=O)[nH]c3cc(Cl)n(-c4ccc(-c5cccc(OC)c5O)cc4)c3c2=O)c1", "values": [{"measurement": "PARP1 L713F-nLuc/akaLuc ratio", "setting": "[2]", "value": 0.814}]}
{"smiles": "CC(C)(CCCCCC(O)CCCCCC(C)(C)C(=O)O)C(=O)O", "note": "[Bempedoic acid]", "values": [{"measurement": "PARP1 L713F-nLuc/akaLuc ratio", "setting": "[2]", "value": 1.02}]}
{"smiles": "CNC(=O)c1ccc(-c2cnc3ncc(Cc4ccc5ncccc5c4)n3n2)cc1F", "values": [{"measurement": "PARP1 L713F-nLuc/akaLuc ratio", "setting": "[1]", "value": 0.95}]}
{"smiles": "N[C@H]1CC[C@H](N[C@@H]2C[C@H]2c2ccccc2)CC1", "note": "[Iadademstat (dihydrochloride)]", "values": [{"measurement": "PARP1 L713F-nLuc/akaLuc ratio", "setting": "[2]", "value": 1.06}]}
{"smiles": "CC(=O)Nc1ccc(C(=O)Nc2ccc(F)cc2N)cc1", "values": [{"measurement": "PARP1 L713F-nLuc/akaLuc ratio", "setting": "[2]", "value": 0.984}]}
{"smiles": "COC(=O)c1cccc(NC(=O)NC2CCN(c3ccnc(Nc4ccc(F)cc4)n3)C2)c1", "note": "(stereo unspecified)", "values": [{"measurement": "PARP1 L713F-nLuc/akaLuc ratio", "setting": "[2]", "value": 1.07}]}
{"smiles": "O=C(O)C(Cc1c[nH]c2ccccc12)N1C(=O)c2ccccc2C1=O", "note": "(stereo unspecified)", "values": [{"measurement": "PARP1 L713F-nLuc/akaLuc ratio", "setting": "[2]", "value": 1.39}]}
{"smiles": "COc1ccc(CN2CCC(c3ccc4nc(C(=O)N5CCN(Cc6ccc(C(F)(F)F)cc6)CC5)[nH]c4c3)CC2)cn1", "values": [{"measurement": "PARP1 L713F-nLuc/akaLuc ratio", "setting": "[2]", "value": 0.348}]}
{"smiles": "CCOc1cccc2c1N[C@@H](c1ccc(C(=O)O)cc1)[C@H]1CC=C[C@@H]21", "note": "[LIN28 inhibitor LI71]", "values": [{"measurement": "PARP1 L713F-nLuc/akaLuc ratio", "setting": "[2]", "value": 0.616}]}
{"smiles": "O=c1[nH]c(N2CCC3(CC2)CN(CCO)c2cc(F)cc(F)c23)nc2c1CCCC2", "values": [{"measurement": "PARP1 L713F-nLuc/akaLuc ratio", "setting": "[2]", "value": 0.755}]}
{"smiles": "CCCCCCCc1ccc(CCc2cccc(O)c2C(=O)O)cc1", "values": [{"measurement": "PARP1 L713F-nLuc/akaLuc ratio", "setting": "[2]", "value": 0.768}]}
{"smiles": "O=C1COc2c(CCNCCN(C(=O)CCNCCc3ccc(Cl)c(Cl)c3)C3CCCCC3)ccc(O)c2N1", "note": "[AZ505 (ditrifluoroacetate)]", "values": [{"measurement": "PARP1 L713F-nLuc/akaLuc ratio", "setting": "[2]", "value": 0.634}]}
{"smiles": "CC1(C)CNc2cc(NC(=O)c3cccnc3NCc3ccncc3)ccc21", "note": "[Motesanib Diphosphate (AMG-706)]", "values": [{"measurement": "PARP1 L713F-nLuc/akaLuc ratio", "setting": "[2]", "value": 1.5}]}
